Laboratory results published in PMC5540273 (PLoS ONE, 2017).

Tests used:
Settings in all cases: concentration: 1 μM, replicates: in singlicate; n = 1
[1] = system: RPS6KA4(Kin.Dom.1-N-terminal)
[2] = system: RPS6KA4(Kin.Dom.2-C-terminal)
[3] = system: RPS6KA5(Kin.Dom.1-N-terminal)
[4] = system: RPS6KA5(Kin.Dom.2-C-terminal)
[5] = system: T1, RSK1(Kin.Dom.1-N-terminal)
T1 construct: gene RPS6KA1

[6] = system: T2, RSK1(Kin.Dom.2-C-terminal)
T2 construct: gene RPS6KA1

[7] = system: T3, RSK2(Kin.Dom.1-N-terminal)
T3 construct: gene RPS6KA3

[8] = system: T4, RSK2(Kin.Dom.2-C-terminal)
T4 construct: gene RPS6KA3

[9] = system: T5, RSK3(Kin.Dom.1-N-terminal)
T5 construct: gene RPS6KA2

[10] = system: T6, RSK3(Kin.Dom.2-C-terminal)
T6 construct: gene RPS6KA2
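Further: KINOMEscan kinase panel screen.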

Compound	%Inh [1] [%]	%Inh [2] [%]	%Inh [3] [%]	%Inh [4] [%]	%Inh [5] [%]	%Inh [6] [%]	%Inh [7] [%]	%Inh [8] [%]	%Inh [9] [%]	%Inh [10] [%]
CN(c1ccc(NC(=O)N2CCN(CCCN3CCOCC3)CC2)cc1)c1ccnc(Nc2ccc(CS(C)(=O)=O)cc2)n1.Cl [GW830899]	31	0	0	0	2	1	0	1	0	0
COc1cccc(NC(=O)NCCNc2ccnc(Nc3ccc(F)cc3)n2)c1 [GSK1379879]	0	0	0	34	18	0	3	0	3	0
CN(C)c1ncnc2nc[nH]c12 [SKF-31736]	1	0	0	11	0	0	39	0	0	0
CCNc1nccc(-c2c(-c3ccc(F)cc3)ncn2C2CCN(C)CC2)n1	0	0	0	8	5	50	9	15	6	10
COc1ccc(NC(=O)c2ccoc2)cc1-c1ccc(C(=O)NCC2CC2)cc1 [GW810437]	18	0	4	8	0	21	22	0	0	27
Nc1ncc(-c2cn[nH]c2)c2scc(-c3ccc4c(c3)CCN4C(=O)Cc3ccccc3)c12 [GSK2593067]	37	0	24	0	22	2	0	2	31	0
CN(C)CCNS(=O)(=O)c1ccc(-c2ccnc3[nH]ccc23)cc1 [GSK977620]	30	73	44	68	30	31	60	9	32	21
CSc1ccc(NC2=C(c3ccc(Cl)cc3)C(=O)NC2=O)cc1 [SB-317658]	28	0	2	30	6	0	11	0	0	0
COc1ccc(C2=C(Nc3cccc(O)c3)C(=O)NC2=O)cc1 [SB-390766]	0	0	2	0	32	0	24	96.4	3	21
O=C1NC(=O)C(c2ccccc2Cl)=C1Nc1cccc(Cl)c1 [SB-342409]	16	0	2	0	75	9	19	31	100	0
CS(=O)(=O)c1cccc(CNc2nc(Nc3ccc4c(c3)CCC(=O)N4)ncc2C(F)(F)F)c1	26	0	0	5	44	0	80	0	59	0
Cn1cc(-c2ccc3c(c2)CCN3C(=O)Cc2cc(F)cc(F)c2F)c2c(N)ncnc21 [GSK2634140]	19	0	20	0	21	0	12	0	12	0
O=C(Nc1n[nH]c2nc(-c3ccccc3)ccc12)C1CC1 [SB-708999]	5	0	13	4	0	0	0	32	4	0
Cc1cc(-c2c(-c3ccc(F)cc3)ncn2CCCN2CCOCC2)nc(N)n1 [SB-222517]	18	0	23	4	30	49	34	0	9	21
CCn1cnc2c(NCc3ccccc3)ncnc21 [SKF-96418]	13	0	11	0	0	0	30	0	0	0
O=C(Nc1n[nH]c2nc(-c3ccccc3O)ccc12)C1CC1 [SB-711880]	0	7	0	0	4	0	54	0	11	31

Compound	%Inh [1] [%]	%Inh [2] [%]	%Inh [3] [%]	%Inh [4] [%]	%Inh [5] [%]	%Inh [6] [%]	%Inh [7] [%]	%Inh [8] [%]	%Inh [9] [%]	%Inh [10] [%]
CN(c1ccc(NC(=O)Nc2cccc(Cl)c2)cc1)c1ccnc(N)n1.Cl [GW830707]	21	0	4	0	0	0	0	0	0	0
Cc1ccc(-c2ccc3occ(-c4ccc(S(C)=O)cc4)c3c2)nn1 (centres unmarked)	1	0	22	0	0	0	0	9	0	0
CN(c1ccc(F)c(NC(=O)c2cccc(OC(C)(C)C#N)c2Cl)c1)c1ccc2nc(NC(=O)C3CC3)sc2n1	0	0	11	6	0	1	0	59	0	0
CC(C)c1nc(-c2cccc(NS(=O)(=O)c3c(F)cccc3F)c2)c(-c2ccnc(Nc3ccc(N4CCOCC4)nc3)n2)s1.Cl [GSK1723980]	0	0	0	0	83	1	15	0	27	0
COC(=O)Nc1nc2cc(Oc3ccc(NC(=O)Nc4cccc(SC)c4)cc3)ccc2[nH]1.Cl [GW697999]	3	0	15	0	0	0	0	4	7	0
Cl.O=C(Nc1ccc(Oc2ccc3[nH]c(NC(=O)c4ccco4)nc3c2)cc1)Nc1cc(C(F)(F)F)ccc1F [GW683134]	16	0	14	6	0	16	3	3	54	9
O=C(O)C(F)(F)F.O=c1[nH]ccc2nc(N[C@@H]3CCNC3)nc(Nc3ccc4c(c3)S(=O)(=O)CC4)c12 [GSK2181306]	91.8	100	62	95.4	97.8	78	97.6	31	91.3	87
CNc1nccc(-c2ccc3c(N)n[nH]c3c2)n1 [GSK2206003]	3	91.8	19	63	22	22	38	0	14	5
Cc1cccc(Nc2nc(N[C@H]3CCCC[C@H]3N)ncc2C(N)=O)c1.Cl [GSK986310]	32	0	22	0	46	20	53	28	23	12
CN1CCN(Cc2ccc(NC(=O)Nc3ccc(N(C)c4ccnc(Nc5ccc(CS(C)(=O)=O)cc5)n4)cc3)cc2)CC1.Cl [GW827654]	39	16	0	0	75	15	0	46	42	25
O=C(Nc1n[nH]c2nc(-c3cccc(O)c3)ccc12)C1CC1 [SB-711805]	0	51	0	0	0	0	30	0	0	0
COc1cccc(CC(=O)N2CCc3cc(-c4cn(C)c5ncnc(N)c45)ccc32)c1 [GSK2608899]	28	0	1	11	21	27	16	17	22	20
COC(=O)Nc1nc2ccc(Oc3ccc(NC(=O)Nc4cc(C(F)(F)F)ccc4F)cc3)cc2[nH]1.Cl [GW654607]	15	0	0	0	0	13	0	35	12	0
Cc1cc(-c2ccnc(Nc3cccc(C#N)c3)n2)cc(C)c1O [GSK1440913]	0	0	0	0	12	17	5	0	26	21
O=C(O)C(F)(F)F.O=c1[nH]ccc2nc(N[C@@H]3CCNC3)nc(Nc3cc(Cl)cc(Cl)c3)c12 [GSK2188764]	94.6	99.9	65	86	96.7	64	98.3	30	94.8	55
Cl.Cl.NC(CNC(=O)c1cc(Br)c(-c2ccnc3[nH]ccc23)s1)c1ccccc1 (centres unmarked) [GSK1322949]	37	62	37	33	10	26	37	22	14	14
